{"source": "PubChem BioAssay (NCATS)", "note": "Results filed as inconclusive are left out. Calls of active or inactive are those of the source. The call rests on the fitted dose curve; in most records, active means well fitted inhibition curve with a large enough effect; inconclusive means small, poorly fitted or top-dose-only effect; inactive means no such curve, though single readings can be large or run the other way.", "data": [{"test_system": "Zika virus NS2B-NS3 protease (linked construct)", "test": "Primary screen NINDS Rhodamine qHTS for Zika virus inhibitors (AID 1347160); further: nearly all actives have a fitted effect of over 55% in size", "conditions": "purified NS2B-NS3 protease, Rhodamine110 substrate fluorescence; series mostly up to 57.1 µM", "excerpt": "Avindra Nath, Ph.D., National Institute of Neurological Disorders and Stroke (NINDS), Bethesda, MD\nRadhakrishnan Padmanabhan, Ph.D., Georgetown University (GU), Washington D.C.\nZika Virus causes congenital defects, including microcephaly and is associated with Guillain-Barre syndrome, eningoencephalitis and myelitis in infected adult. […] Using a target-based approach, we hope to establish a screening paradigm to uncover novel, cell-active NS2B-NS3 protease (Zika Virus) specific inhibitors from NCATS' collection of small molecules using qHTS.\nFour assay panel was created to identify potential Zika Virus inhibitors. Namely, (1) GU unlinked NS2B-NS3 AMC tagged protease qHTS, (2) GU unlinked NS2B-NS3 Rhodamine tagged protease qHTS, (3) NINDS linked NS2B-NS3 AMC tagged protease qHTS, (4) NINDS linked NS2B-NS3 Rhodamine tagged protease qHTS. Active compounds were re-acquired and re-screened to confirm inhibition. Inhibitors were further screened against various confirmatory and counterscreens in dose response format.\nEarly Translation Branch (ETB)\nNational Center for Advancing Translational Sciences (NCATS), Rockville, MD\nNational Institute of Health (NIH), Bethesda, Maryland\nFor the linked assay, Nath lab (NINDS) provided the purified linked NS2B-NS3 protease which is consists of hydrophilic domain of NS2B linked to the NS3 protease domain by a flexible (-[…]-) linker. Control compound aprotinin is obtained from Thermo Scientific (#78432; Waltham, Massachusetts). Rhodamine110 substrate ([N-Cbz]-Nle-Lys-Arg-Arg-Rhod110-Arg-Arg-Lys-Nle-[N-Cbz]) was purchased from either Genscript or Bachem.\n1536-well Protease (Rhodamine110 Substrate) Assay:\nBriefly, 3 microL of enzyme (25 nM final concentration), in assay buffer (10 mM Tris-HCl pH 8.0 with 0.01% Tween 20) were dispensed into a 1,536-well solid-bottom black plate (Greiner Bio One, Monroe, NC). Twenty-three nL of compounds (final concentration range 7.28 nM to 114 microM) or control Aprotinin (final concentration range 3.47 nM to 114 microM) were transferred via Wako Pin-tool (Wako Automation, Richmond, VA). Samples were incubated (room temperature, protected from light) for 15 minutes followed by a 1 microL Rhodamine110 substrate addition (1.5 microM final concentration). Plates were then immediately read on a ViewLux High-throughput CCD imager (PerkinElmer, Waltham, MA) equipped with FITC fluorescence optics (480(20) nm excitation, 540(25) nm emission), then incubated (room temperature, protected from light) for 15 minutes (~15% conversion). The change in fluorescence intensity over the 15-minute reaction period was normalized against no-inhibitor and no-enzyme controls and the resulting percent inhibition data were fitted to a 4-parameter Hill equation. Aprotinin was used as intraplate control.", "values": [{"compound": "NC1(c2ccc(-c3nc4ccn5c(=O)[nH]nc5c4cc3-c3ccccc3)cc2)CCC1", "outcome": "inactive"}, {"compound": "CC1(C)[C@H](C(=O)O)N2C(=O)C[C@H]2S1(=O)=O", "outcome": "inactive"}, {"compound": "CC1=NN(c2ccccc2)C(=O)C1", "outcome": "inactive"}, {"compound": "O=C(NCC1CN(c2ccc(N3CCOCC3=O)cc2)C(=O)O1)c1ccc(Cl)s1", "note": "(stereo unspecified)", "outcome": "inactive"}, {"compound": "O=C(O)CCn1c2c(c3ccccc31)C[C@H](NS(=O)(=O)c1ccc(F)cc1)CC2", "outcome": "inactive"}, {"compound": "O=P(O)(O)C(O)(Cc1cccnc1)P(=O)(O)O", "outcome": "inactive [at 4.91 µM]"}, {"compound": "CN(C)CCc1c[nH]c2ccc(C[C@H]3COC(=O)N3)cc12", "outcome": "inactive"}, {"compound": "CC(C(=O)O)c1ccc2c(c1)CC(=O)c1ccccc1S2", "note": "(stereo unspecified)", "outcome": "inactive"}, {"compound": "Cc1nnc(C(=O)NC(C)(C)c2nc(C(=O)NCc3ccc(F)cc3)c(O)c(=O)n2C)o1", "outcome": "inactive"}, {"compound": "Cc1onc(-c2ccccc2Cl)c1C(=O)N[C@@H]1C(=O)N2[C@@H]1SC(C)(C)[C@@H]2C(=O)O", "outcome": "inactive"}, {"compound": "CCCCc1oc2ccc(NS(C)(=O)=O)cc2c1C(=O)c1ccc(OCCCN(CCCC)CCCC)cc1", "outcome": "inactive; activator"}, {"compound": "CC[C@H](C)C(=O)O[C@H]1C[C@@H](C)C=C2C=C[C@H](C)[C@H](CC[C@@H]3C[C@@H](O)CC(=O)O3)[C@H]21", "outcome": "inactive [at 33.1 µM]"}, {"compound": "COc1cc2ncnc(Nc3cccc(Cl)c3)c2cc1OC", "outcome": "inactive"}, {"compound": "Nc1nc(F)nc2c1ncn2[C@@H]1O[C@H](CO)[C@@H](O)[C@@H]1O", "outcome": "inactive"}, {"compound": "CNS(=O)(=O)CCc1ccc2[nH]cc(C3CCN(C)CC3)c2c1", "outcome": "inactive"}, {"compound": "COc1cc2c(Nc3ccc(Br)cc3F)ncnc2cc1OCC1CCN(C)CC1", "outcome": "inactive"}]}]}
